Of roughly 7,900 targets only a part is listed; those with a hit were picked by preference. About 0.6% of all pairs of compound and target were hits. Values without a mark were called inactive.
Each target was assayed with CC[C@@H]1C(=O)N(C)c2cnc(Nc3ccc(C(=O)NC4CCN(C)CC4)cc3OC)nc2N1C1CCCC1 (assay: log2 fold change, soluble protein after heating vs DMSO (PISA); higher = thermal stabilisation; K562 cells, 10 uM, 30 min; active = over 0.2 and 3.5 SD of the protein, either way, in both replicates (recomputed)).
Outline: (§1)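 Soluble protein was defined as the supernatant after 21,000xg for 90 min. It came from K562 cells at 2×10^6 cells/mL given 10 μM compound for 30 min, heated in aliquots for 3 min across 48°C-58°C, pooled, and extracted in PBS with 0.5% NP-40 at 4°C, and was quantified by TMTpro 16plex LC-MS/MS with equalised channel sums. Thermal stability against control samples, from duplicates, is reported as log2 fold change.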

Sequence of UniProt Q93096 (Q93096 whole entry, looked up): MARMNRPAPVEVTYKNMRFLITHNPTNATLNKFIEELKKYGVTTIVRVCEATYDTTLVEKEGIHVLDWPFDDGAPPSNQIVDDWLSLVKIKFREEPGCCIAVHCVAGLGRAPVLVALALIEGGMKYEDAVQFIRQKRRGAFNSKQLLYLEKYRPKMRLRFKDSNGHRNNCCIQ
Sequence of UniProt P28340 (P28340 whole entry, looked up): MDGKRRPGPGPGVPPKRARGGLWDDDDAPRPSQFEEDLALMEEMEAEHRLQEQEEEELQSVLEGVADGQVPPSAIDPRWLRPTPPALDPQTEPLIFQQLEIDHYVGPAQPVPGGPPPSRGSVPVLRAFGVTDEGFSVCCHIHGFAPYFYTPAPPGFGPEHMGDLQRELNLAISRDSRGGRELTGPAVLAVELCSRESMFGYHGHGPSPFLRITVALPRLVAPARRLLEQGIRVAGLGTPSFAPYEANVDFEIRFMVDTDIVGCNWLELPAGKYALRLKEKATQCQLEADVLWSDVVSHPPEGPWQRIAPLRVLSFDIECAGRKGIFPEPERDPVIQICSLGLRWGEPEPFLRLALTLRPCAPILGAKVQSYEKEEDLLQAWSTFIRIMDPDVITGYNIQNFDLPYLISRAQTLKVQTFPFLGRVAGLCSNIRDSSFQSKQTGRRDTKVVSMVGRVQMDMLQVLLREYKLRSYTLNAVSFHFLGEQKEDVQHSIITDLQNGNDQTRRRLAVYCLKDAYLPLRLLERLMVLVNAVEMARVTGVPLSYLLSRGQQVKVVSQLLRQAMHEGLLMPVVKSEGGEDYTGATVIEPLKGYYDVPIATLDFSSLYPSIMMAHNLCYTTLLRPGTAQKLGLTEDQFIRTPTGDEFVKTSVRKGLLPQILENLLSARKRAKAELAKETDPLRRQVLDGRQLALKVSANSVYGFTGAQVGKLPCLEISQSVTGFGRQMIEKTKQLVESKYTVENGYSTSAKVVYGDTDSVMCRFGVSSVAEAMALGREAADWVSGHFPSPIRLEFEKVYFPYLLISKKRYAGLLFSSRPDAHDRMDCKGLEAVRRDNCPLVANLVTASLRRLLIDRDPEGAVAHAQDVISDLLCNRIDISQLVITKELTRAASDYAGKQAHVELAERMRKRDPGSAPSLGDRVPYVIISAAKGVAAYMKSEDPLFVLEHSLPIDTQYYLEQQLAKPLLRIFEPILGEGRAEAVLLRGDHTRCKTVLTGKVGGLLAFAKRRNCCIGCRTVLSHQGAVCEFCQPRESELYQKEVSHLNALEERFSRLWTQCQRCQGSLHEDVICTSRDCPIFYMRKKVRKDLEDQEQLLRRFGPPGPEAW
Sequence of UniProt Q13131 (Q13131 whole entry, looked up): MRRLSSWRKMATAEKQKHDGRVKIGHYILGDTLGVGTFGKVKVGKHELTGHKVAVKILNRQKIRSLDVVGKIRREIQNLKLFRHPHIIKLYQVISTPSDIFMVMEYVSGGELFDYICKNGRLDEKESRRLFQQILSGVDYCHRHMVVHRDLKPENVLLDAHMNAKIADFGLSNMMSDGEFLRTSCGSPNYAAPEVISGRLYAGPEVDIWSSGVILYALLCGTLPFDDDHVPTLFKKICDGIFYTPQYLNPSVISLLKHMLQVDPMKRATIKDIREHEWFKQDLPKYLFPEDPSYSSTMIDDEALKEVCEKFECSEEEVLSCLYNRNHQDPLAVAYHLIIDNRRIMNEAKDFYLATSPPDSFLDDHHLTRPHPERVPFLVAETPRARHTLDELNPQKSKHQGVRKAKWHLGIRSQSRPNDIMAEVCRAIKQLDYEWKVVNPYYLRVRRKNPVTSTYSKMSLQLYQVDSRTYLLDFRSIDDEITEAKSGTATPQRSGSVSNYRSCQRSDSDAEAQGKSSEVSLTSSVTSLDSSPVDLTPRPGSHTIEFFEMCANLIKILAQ
Sequence of UniProt P0CAP2 (P0CAP2 whole entry, looked up): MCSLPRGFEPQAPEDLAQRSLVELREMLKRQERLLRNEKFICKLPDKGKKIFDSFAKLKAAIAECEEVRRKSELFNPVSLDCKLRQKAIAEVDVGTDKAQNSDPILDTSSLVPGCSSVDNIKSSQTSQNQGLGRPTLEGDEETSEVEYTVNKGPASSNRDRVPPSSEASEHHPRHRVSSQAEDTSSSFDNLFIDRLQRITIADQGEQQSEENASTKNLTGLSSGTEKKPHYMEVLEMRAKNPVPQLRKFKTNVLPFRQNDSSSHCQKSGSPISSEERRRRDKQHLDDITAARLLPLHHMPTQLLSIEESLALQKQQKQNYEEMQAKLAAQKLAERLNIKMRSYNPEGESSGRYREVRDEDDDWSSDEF
Sequence of UniProt O15305 (O15305 whole entry, looked up): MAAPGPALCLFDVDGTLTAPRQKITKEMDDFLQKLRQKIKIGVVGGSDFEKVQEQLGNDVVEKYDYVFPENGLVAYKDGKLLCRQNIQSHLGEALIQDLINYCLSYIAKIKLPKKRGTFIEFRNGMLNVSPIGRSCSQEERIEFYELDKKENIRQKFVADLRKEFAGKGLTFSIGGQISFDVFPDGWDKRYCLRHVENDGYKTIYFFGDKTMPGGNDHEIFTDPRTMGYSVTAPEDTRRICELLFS
Sequence of UniProt Q13356 (Q13356 whole entry, looked up): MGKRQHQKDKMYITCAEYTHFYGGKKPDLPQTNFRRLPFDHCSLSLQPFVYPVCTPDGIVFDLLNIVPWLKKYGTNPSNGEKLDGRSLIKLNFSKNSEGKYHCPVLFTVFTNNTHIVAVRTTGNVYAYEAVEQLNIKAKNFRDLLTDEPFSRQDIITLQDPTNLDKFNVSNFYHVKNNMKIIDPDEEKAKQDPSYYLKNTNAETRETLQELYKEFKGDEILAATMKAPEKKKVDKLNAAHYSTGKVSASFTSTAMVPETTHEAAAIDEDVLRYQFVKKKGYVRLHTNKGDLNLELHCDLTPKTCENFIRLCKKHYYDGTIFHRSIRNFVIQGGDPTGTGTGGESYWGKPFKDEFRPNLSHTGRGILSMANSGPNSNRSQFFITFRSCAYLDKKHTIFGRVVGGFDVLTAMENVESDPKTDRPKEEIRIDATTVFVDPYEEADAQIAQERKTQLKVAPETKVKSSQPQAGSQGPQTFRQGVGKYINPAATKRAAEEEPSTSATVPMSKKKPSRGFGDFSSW
Sequence of UniProt P31321 (P31321 whole entry, looked up): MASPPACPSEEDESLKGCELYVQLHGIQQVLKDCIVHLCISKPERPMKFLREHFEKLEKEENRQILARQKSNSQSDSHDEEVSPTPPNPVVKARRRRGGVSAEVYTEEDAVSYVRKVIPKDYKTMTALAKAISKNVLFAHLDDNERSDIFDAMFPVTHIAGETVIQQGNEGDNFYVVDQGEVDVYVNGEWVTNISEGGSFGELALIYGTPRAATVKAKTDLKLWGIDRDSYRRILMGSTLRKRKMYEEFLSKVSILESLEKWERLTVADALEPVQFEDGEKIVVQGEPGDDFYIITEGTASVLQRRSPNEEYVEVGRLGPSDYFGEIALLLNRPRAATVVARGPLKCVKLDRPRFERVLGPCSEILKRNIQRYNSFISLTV
Sequence of UniProt O15067 (O15067 whole entry, looked up): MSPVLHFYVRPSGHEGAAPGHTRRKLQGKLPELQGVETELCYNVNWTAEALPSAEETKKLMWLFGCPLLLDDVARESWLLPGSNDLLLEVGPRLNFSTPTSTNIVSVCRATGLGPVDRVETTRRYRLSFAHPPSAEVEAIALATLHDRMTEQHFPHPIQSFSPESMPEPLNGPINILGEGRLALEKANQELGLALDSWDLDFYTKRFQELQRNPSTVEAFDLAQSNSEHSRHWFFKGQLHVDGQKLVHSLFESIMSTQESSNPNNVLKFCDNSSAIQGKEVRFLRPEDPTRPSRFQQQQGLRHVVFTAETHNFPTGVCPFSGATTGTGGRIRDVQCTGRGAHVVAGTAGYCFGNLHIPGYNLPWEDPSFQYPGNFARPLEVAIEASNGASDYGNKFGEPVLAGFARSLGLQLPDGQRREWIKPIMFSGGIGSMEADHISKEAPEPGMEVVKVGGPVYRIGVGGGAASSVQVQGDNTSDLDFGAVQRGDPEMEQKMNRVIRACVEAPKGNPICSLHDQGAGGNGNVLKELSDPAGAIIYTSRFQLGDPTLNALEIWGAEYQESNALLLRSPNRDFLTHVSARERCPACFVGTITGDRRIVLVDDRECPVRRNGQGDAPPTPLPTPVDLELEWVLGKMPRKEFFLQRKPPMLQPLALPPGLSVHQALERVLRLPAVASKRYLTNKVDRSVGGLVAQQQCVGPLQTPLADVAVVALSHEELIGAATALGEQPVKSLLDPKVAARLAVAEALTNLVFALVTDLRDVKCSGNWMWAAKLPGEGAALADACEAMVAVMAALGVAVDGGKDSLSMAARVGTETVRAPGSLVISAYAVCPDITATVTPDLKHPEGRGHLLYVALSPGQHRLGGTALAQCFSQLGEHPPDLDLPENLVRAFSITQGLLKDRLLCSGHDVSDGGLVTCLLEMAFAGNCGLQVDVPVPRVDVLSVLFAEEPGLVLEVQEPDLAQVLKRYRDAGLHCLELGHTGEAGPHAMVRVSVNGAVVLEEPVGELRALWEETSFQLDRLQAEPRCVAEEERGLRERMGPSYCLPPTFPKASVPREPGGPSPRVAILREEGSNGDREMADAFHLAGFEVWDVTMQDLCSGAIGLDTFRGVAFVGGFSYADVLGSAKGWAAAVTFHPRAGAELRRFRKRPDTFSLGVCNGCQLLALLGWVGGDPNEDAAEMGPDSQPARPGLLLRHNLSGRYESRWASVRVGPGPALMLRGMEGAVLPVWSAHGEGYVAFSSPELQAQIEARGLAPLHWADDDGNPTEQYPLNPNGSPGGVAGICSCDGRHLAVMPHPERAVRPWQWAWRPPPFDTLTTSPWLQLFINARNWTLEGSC
Sequence of UniProt P51665 (P51665 whole entry, looked up): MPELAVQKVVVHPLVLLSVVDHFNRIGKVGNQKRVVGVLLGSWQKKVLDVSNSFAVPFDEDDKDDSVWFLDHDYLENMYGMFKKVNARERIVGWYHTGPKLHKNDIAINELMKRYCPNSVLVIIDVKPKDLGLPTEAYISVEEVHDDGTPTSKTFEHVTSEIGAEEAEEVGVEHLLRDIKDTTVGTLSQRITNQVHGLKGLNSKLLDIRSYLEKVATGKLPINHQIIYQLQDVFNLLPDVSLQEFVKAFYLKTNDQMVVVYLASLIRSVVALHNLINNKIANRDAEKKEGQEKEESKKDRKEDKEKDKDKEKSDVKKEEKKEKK

Question: With POLR2M (UniProt P0CAP2) as the target, how does the log2 fold change read?
Answer: The log2 fold change was 0.084.

Question: PCID2 (UniProt Q5JVF3) was tested. Which log2 fold change did it give?
Answer: The log2 fold change was -0.032.

Question: With PMPCA (UniProt Q10713) as the target, how does the log2 fold change read?
Answer: The log2 fold change was 0.018.

Question: POLA1 (UniProt P09884) was tested. Which log2 fold change did it give?
Answer: Its log2 fold change is -0.048.

Question: How did the log2 fold change turn out when PDE2A (UniProt O00408) was run?
Answer: Its log2 fold change is -0.031.

Question: For PDCD4 (UniProt Q53EL6), which log2 fold change is on record?
Answer: The log2 fold change was -0.26.

Question: PURA (UniProt Q00577) was tested. Which log2 fold change did it give?
Answer: The log2 fold change was 0.355.

Question: For PPP1R14A (UniProt Q96A00), which log2 fold change is on record?
Answer: Its log2 fold change is 0.002.

Question: How did the log2 fold change turn out when PMM2 (UniProt O15305) was run?
Answer: Its log2 fold change is -0.03.

Question: How did the log2 fold change turn out when PTRH2 (UniProt Q9Y3E5) was run?
Answer: Its log2 fold change is -0.004.

Question: With PPP2R5E (UniProt Q16537) as the target, how does the log2 fold change read?
Answer: The log2 fold change was -0.259 (active).

Question: With PFAS (UniProt O15067) as the target, how does the log2 fold change read?
Answer: Its log2 fold change is -0.04.

Question: For PPP2R5A (UniProt Q15172), which log2 fold change is on record?
Answer: The log2 fold change was -0.099.

Question: Which log2 fold change does the source give for PHKG2 (UniProt P15735) here?
Answer: Its log2 fold change is -0.155.

Question: With PKM (UniProt P14618) as the target, how does the log2 fold change read?
Answer: Its log2 fold change is 0.018.

Question: How did the log2 fold change turn out when PSMD12 (UniProt O00232) was run?
Answer: Its log2 fold change is 0.03.

Question: For PRKAR1B (UniProt P31321), which log2 fold change is on record?
Answer: Its log2 fold change is 0.024.

Question: For POLR2K (UniProt P53803), which log2 fold change is on record?
Answer: The log2 fold change was -0.259.

Question: How did the log2 fold change turn out when PLCB3 (UniProt Q01970) was run?
Answer: The log2 fold change was -0.05.

Question: How did the log2 fold change turn out when PLIN2 (UniProt Q99541) was run?
Answer: Its log2 fold change is -0.173.

Question: For POTEI (UniProt P0CG38), which log2 fold change is on record?
Answer: The log2 fold change was -0.009.

Question: Which log2 fold change does the source give for PTP4A1 (UniProt Q93096) here?
Answer: The log2 fold change was 0.025.

Question: PI4K2A (UniProt Q9BTU6) was tested. Which log2 fold change did it give?
Answer: The log2 fold change was -0.075.

Question: For POLR3K (UniProt Q9Y2Y1), which log2 fold change is on record?
Answer: The log2 fold change was -0.077.

Question: How did the log2 fold change turn out when PEX16 isoform 2 (UniProt Q9Y5Y5) was run?
Answer: Its log2 fold change is -0.065.

Question: With PIGT (UniProt Q969N2) as the target, how does the log2 fold change read?
Answer: Its log2 fold change is 0.02.

Question: How did the log2 fold change turn out when PRKAA1 isoform 2 (UniProt Q13131) was run?
Answer: Its log2 fold change is -0.035.

Question: For PTRHD1 (UniProt Q6GMV3), which log2 fold change is on record?
Answer: The log2 fold change was 0.106.

Question: How did the log2 fold change turn out when PPIL2 (UniProt Q13356) was run?
Answer: Its log2 fold change is -0.196.

Question: With PEX13 (UniProt Q92968) as the target, how does the log2 fold change read?
Answer: The log2 fold change was -0.053.

Question: How did the log2 fold change turn out when PSMD2 (UniProt Q13200) was run?
Answer: The log2 fold change was 0.049.

Question: For PPID (UniProt Q08752), which log2 fold change is on record?
Answer: The log2 fold change was -0.076.

Question: For POLD1 (UniProt P28340), which log2 fold change is on record?
Answer: Its log2 fold change is -0.061.

Question: Which log2 fold change does the source give for PDCD2L (UniProt Q9BRP1) here?
Answer: Its log2 fold change is -0.201.

Question: Which log2 fold change does the source give for PRKAB1 (UniProt Q9Y478) here?
Answer: The log2 fold change was -0.079.

Question: Which log2 fold change does the source give for PSMD7 (UniProt P51665) here?
Answer: The log2 fold change was 0.027.

Question: For PYGL (UniProt P06737), which log2 fold change is on record?
Answer: Its log2 fold change is -0.091.

The targets below were run with CC[C@@H]1C(=O)N(C)c2cnc(Nc3ccc(C(=O)N[C@H]4CC[C@H](N5CCN(CC6CC6)CC5)CC4)cc3OC)nc2N1C(C)C [volasertib] in the same assay as above.
Outline: as §1

Question: With POLR2M (UniProt P0CAP2) as the target, how does the log2 fold change read?
Answer: The log2 fold change was 0.026.

Question: With PCID2 (UniProt Q5JVF3) as the target, how does the log2 fold change read?
Answer: Its log2 fold change is 0.016.

Question: Which log2 fold change does the source give for PMPCA (UniProt Q10713) here?
Answer: Its log2 fold change is 0.158.

Question: Which log2 fold change does the source give for POLA1 (UniProt P09884) here?
Answer: Its log2 fold change is -0.466 (active).

Question: For PDE2A (UniProt O00408), which log2 fold change is on record?
Answer: Its log2 fold change is -0.107.

Question: PDCD4 (UniProt Q53EL6) was tested. Which log2 fold change did it give?
Answer: Its log2 fold change is -0.585 (active).

Question: With PURA (UniProt Q00577) as the target, how does the log2 fold change read?
Answer: The log2 fold change was 0.418.

Question: PPP1R14A (UniProt Q96A00) was tested. Which log2 fold change did it give?
Answer: Its log2 fold change is 0.051.

Question: With PMM2 (UniProt O15305) as the target, how does the log2 fold change read?
Answer: The log2 fold change was -0.021.

Question: PTRH2 (UniProt Q9Y3E5) was tested. Which log2 fold change did it give?
Answer: The log2 fold change was -0.09.

Question: How did the log2 fold change turn out when PPP2R5E (UniProt Q16537) was run?
Answer: The log2 fold change was -0.404 (active).

Question: Which log2 fold change does the source give for PFAS (UniProt O15067) here?
Answer: The log2 fold change was -0.124.

Question: Which log2 fold change does the source give for PPP2R5A (UniProt Q15172) here?
Answer: The log2 fold change was -0.295 (active).

Question: Which log2 fold change does the source give for PHKG2 (UniProt P15735) here?
Answer: The log2 fold change was -0.195.

Question: How did the log2 fold change turn out when PKM (UniProt P14618) was run?
Answer: Its log2 fold change is 0.037.

Question: With PSMD12 (UniProt O00232) as the target, how does the log2 fold change read?
Answer: Its log2 fold change is 0.158.

Question: How did the log2 fold change turn out when PRKAR1B (UniProt P31321) was run?
Answer: Its log2 fold change is -0.054.

Question: How did the log2 fold change turn out when POLR2K (UniProt P53803) was run?
Answer: Its log2 fold change is -0.002.

Question: PLCB3 (UniProt Q01970) was tested. Which log2 fold change did it give?
Answer: The log2 fold change was -0.037.

Question: PLIN2 (UniProt Q99541) was tested. Which log2 fold change did it give?
Answer: The log2 fold change was -0.259.

Question: POTEI (UniProt P0CG38) was tested. Which log2 fold change did it give?
Answer: The log2 fold change was -0.009.

Question: Which log2 fold change does the source give for PTP4A1 (UniProt Q93096) here?
Answer: Its log2 fold change is 0.019.

Question: For PI4K2A (UniProt Q9BTU6), which log2 fold change is on record?
Answer: Its log2 fold change is -0.081.

Question: POLR3K (UniProt Q9Y2Y1) was tested. Which log2 fold change did it give?
Answer: The log2 fold change was 0.056.

Question: PEX16 isoform 2 (UniProt Q9Y5Y5) was tested. Which log2 fold change did it give?
Answer: The log2 fold change was -0.138.

Question: For PIGT (UniProt Q969N2), which log2 fold change is on record?
Answer: The log2 fold change was -0.118.

Question: For PRKAA1 isoform 2 (UniProt Q13131), which log2 fold change is on record?
Answer: Its log2 fold change is -0.154.

Question: For PTRHD1 (UniProt Q6GMV3), which log2 fold change is on record?
Answer: Its log2 fold change is 0.037.

Question: PPIL2 (UniProt Q13356) was tested. Which log2 fold change did it give?
Answer: Its log2 fold change is -0.599 (active).

Question: For PEX13 (UniProt Q92968), which log2 fold change is on record?
Answer: The log2 fold change was -0.049.

Question: With PSMD2 (UniProt Q13200) as the target, how does the log2 fold change read?
Answer: Its log2 fold change is 0.089.

Question: With PPID (UniProt Q08752) as the target, how does the log2 fold change read?
Answer: Its log2 fold change is -0.366 (active).

Question: For POLD1 (UniProt P28340), which log2 fold change is on record?
Answer: Its log2 fold change is -0.239 (active).

Question: How did the log2 fold change turn out when PDCD2L (UniProt Q9BRP1) was run?
Answer: The log2 fold change was -0.435 (active).

Question: PRKAB1 (UniProt Q9Y478) was tested. Which log2 fold change did it give?
Answer: The log2 fold change was -0.418 (active).

Question: PSMD7 (UniProt P51665) was tested. Which log2 fold change did it give?
Answer: The log2 fold change was 0.205.

Question: PYGL (UniProt P06737) was tested. Which log2 fold change did it give?
Answer: Its log2 fold change is -0.262 (active).

Source: the supplement of paper PMC10849652
